# Values without a mark were called inactive. Records with an inconclusive call do not appear. A call without a number means that no potency is given here. Calls of active or inactive are those of the source. Unless noted, calls come from the whole dose curve; as a rule, active = well fitted curve in the direction sought with a large enough effect; inconclusive = small, poorly fitted or top-dose-only effect, or another doubt; inactive = no such curve, though single readings can be large; an effect the other way counts as inactive or inconclusive.
# Columns and labels:
# [1] = molecular target: Dual specificity protein kinase CLK4 (Homo sapiens) (UniProt Q9HAZ1); assay: qHTS Assay for Inhibitors of CDC-like Kinase 4 (ADP-Glo Assay) (AID 1771); note: nearly all actives have a fitted effect of over 70% in size; note: potency is the fitted concentration of half-maximal effect
# Outline: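 ADP production was read by ADP-Glo luminescence after residual ATP depletion, following 1 h room-temperature reaction of 25 nM Clk4, 1 uM ATP and 100 uM RS peptide with MgCl2, EGTA, DTT and Triton X-100.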
# [2] = qHTS Assay for Modulators of Human Peripheral Myelin Protein 22 (PMP22) Expression/Activity (AID 1967; active = well fitted curve in the direction sought with a large enough effect in the signal ratio; the % refers to the signal ratio)
# Outline: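 Luminescence ratio of Pmp22 promoter-driven green luciferase to EF-alpha-driven red luciferase, in engineered mouse MSC80 Schwann cells, served as read-out. Compounds were incubated 24h; untreated cells defined 0% Activity; curves were classified by r2, magnitude and activity.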
# [3] = molecular target: Transient receptor potential cation channel subfamily V member 1 (Homo sapiens) (UniProt Q8NER1); assay: HTS Assay for Compounds that Act as Enhancers of the Vanilloid Receptor 1 (AID 488979)
# Outline: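 TRPV1 cells loaded with Fluo-8 calcium dye; compound added and Ca2+ signal (ex 480/em 520 nm) followed 3 min, then capsaicin at EC20 added and read 2 more min to detect enhancement.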
# [4] = Validation screen for small molecules that induce DNA re-replication in SW480 colon adenocarcinoma cells (AID 504364)
# Outline: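 Image-based DNA content read-out: Hoechst stain 40 min, total nuclear fluorescence intensity (ex 405 nm, em 500-530 nm) after 48 h compound exposure of 250 SW480 cells/well at 37 C, 5% CO2, versus DMSO vehicle.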
# [5] = molecular target: Voltage-gated inwardly rectifying potassium channel KCNH2 (Homo sapiens) (UniProt Q12809); assay: qHTS Assay for Small Molecule Inhibitors of the Human hERG Channel Activity (AID 588834);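 note: top concentration of the series differs between compounds; lower thallium flux fluorescence means stronger hERG block; nearly all actives have a fitted effect of over 50% in size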
# Outline: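 Step 1: BacMam hERG transduction of U2OS, 4 hrs RT. Step 2: overnight 37 °C, plate 2000 cells/well, 4 hr. Step 3: FluxOR load, compound 10 min, stimulate, read fluorescence.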
# [6] = molecular target: Dual specificity protein kinase CLK4 (Homo sapiens) (UniProt Q9HAZ1); assay: qHTS Assay for Inhibitors of CDC-like Kinase 4 (ADP-FP Assay) (AID 1795); note: nearly all actives have a fitted effect of over 60% in size; note: potency is the fitted concentration of half-maximal effect
# Outline: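 Clk4 6.25 nM; RS peptide 100 uM; ATP 1 uM; 25 mM Tris pH 7.5, 10 mM MgCl2; 1 h reaction. ADP detected via antibody/orange tracer FP displacement; TG003 positive control.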
# [7] = molecular target: Guanine nucleotide-binding protein G(i) subunit alpha-1 (Homo sapiens) (UniProt P63096); assay: qHTS Assay for Inhibitors of RGS12 GoLoco Motif Activity (Green Fluorophore) (AID 879);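 note: negative values mean loss of peptide binding seen as reduced polarization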
# Outline: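 A drop in FITC polarization marked displacement of the FITC-tagged RGS12 GoLoco peptide (10 nM) from Gαi1 (50 nM). Compounds were incubated 10 min at room temperature in Tris pH 7.5 buffer containing 150 mM NaCl, 0.1 mM GDP and 0.05% NP40; unlabeled peptide titration served as control.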
# [8] = qHTS Assay for Identification of Small Molecule Agonists for Thrombopoietin (TPO) Signaling Pathway (AID 917)
# Outline: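 Cell-based luciferase reporter screen. Mouse Ba/F3 line stably expressing human TPO receptor; IL-3 removed overnight before plating. Co-treatment with compound and EC50 TPO (26 pM), 24 hrs at 37 C, then luminescence.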
# [9] = molecular target: Muscarinic acetylcholine receptor M1 (Rattus norvegicus) (UniProt P08482); assay: qHTS Assay for Antagonists of Acetylcholine Muscarinic M1 Receptor: Measurement of IP-One Response (AID 944); note: nearly all actives have a fitted effect of over 75% in size
# Outline: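 IP1 accumulation measured via TR-FRET between d2-IP1 and Eu-cryptate anti-IP1 antibody after carbachol (200 nM, EC80) stimulation for 30 min; rat M1-transfected CHO cells received compound 10 min before agonist.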
# [10] = molecular target: Pyruvate kinase (Leishmania mexicana) (UniProt Q27686); assay: qHTS Validation Assay for Inhibitors of Leishmania Mexicana Pyruvate Kinase (AID 945)
# Outline: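 Eight-point qHTS titrations in triplicate, data normalized to DMSO neutral control. Reaction: 0.2 nM LmPYK E451W mutant, 0.5 mM PEP, 0.1 mM ADP, 7 mM MgCl2, pH 7.2, one hour at room temperature; luminescent ATP detection.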
# [11] = molecular target: Pyruvate kinase PKM (Homo sapiens) (UniProt P14618); assay: qHTS Assay for Activators of Human Muscle Pyruvate Kinase (AID 954; active = well fitted curve in the direction sought with a large enough effect, not every such curve was filed as active)
# Outline: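 Screening used highly purified human pyruvate kinase M2 under submaximal activity, with PEP at its Km and ADP below Km. After an hour at room temperature, ATP was read by luciferase luminescence.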
# [12] = molecular target: Alpha-galactosidase A (Homo sapiens) (UniProt P06280); assay: Counterscreen for Glucocerebrosidase Inhibitors: qHTS Assay for Human alpha-Galactosidase at pH 4.5 (AID 992)
# Outline: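 Each compound is preincubated briefly with 2 nM enzyme before substrate addition (80 uM); plates then sit 20 min at ambient temperature, are quenched with 1M NaOH/1M glycine, and read fluorometrically.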
# [13] = molecular target: alpha-glucosidase (Oryza sativa, rice) (UniProt Q653V4); assay: Counterscreen for Glucocerebrosidase Inhibitors: qHTS Assay for Rice alpha-Glucosidase at pH 5.0 (AID 997)
# Outline: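 Endpoint fluorogenic assay at pH 5.0: compounds (0.7 nM to 77 uM) titrated against 4 nM rice enzyme and 400 uM 4-MU-alpha-glucoside for 20 min at room temperature; NaOH/glycine stop, read ex 365/em 440 nm, Hill-fitted AC50.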
# [14] = molecular target: DNA dC->dU-editing enzyme APOBEC-3G (Homo sapiens) (UniProt Q9HC16); assay: qHTS for inhibitors of Vif-A3G interactions: Validation (AID 588379)
# Outline: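 Yellow fluorescence (Ex 488, Em 500-530) of Vif-coexpressing HeLa A3G-eYFP cells, scanned by Acumen cytometer, reports blocked A3G degradation. Cells plated at 700/well overnight at 37 deg C before compound addition, then a further overnight compound incubation at 37 deg C.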
# [15] = molecular target: Muscarinic acetylcholine receptor M1 (Rattus norvegicus) (UniProt P08482); assay: qHTS Assay for Antagonists of Acetylcholine Muscarinic M1 Receptor: Kinetic Measurement of Intracellular Calcium Response (AID 943); note: potency is the fitted concentration of half-maximal effect; nearly all actives have a fitted effect of over 75% in size
# Outline: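 Antagonism measured as reduction of carbachol-evoked (EC80, 100 nM final) calcium flux in rat M1-CHO cells after 10 min compound exposure. Fluo-4 signal read kinetically; ratio of maximal to basal fluorescence.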
# [16] = molecular target: RecQ-like DNA helicase BLM (Homo sapiens) (UniProt P54132); assay: qHTS Validation Assay for Inhibitors of Bloom's syndrome helicase (BLM) (AID 2364)
# Outline: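 50 nM BLM preincubated 15 min at room temperature with compound in pH 8.0 Tris buffer containing 2.5 ug/ml poly(dI-dC); started with 200 nM TAMRA/BHQ-2 forked duplex and 2 mM ATP (final). Unwinding read as TAMRA fluorescence increase, two reads 2 h apart.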
# [17] = molecular target: ATP-dependent 6-phosphofructokinase (Trypanosoma brucei brucei) (UniProt O15648); assay: qHTS Assay to Find Inhibitors of T. brucei phosphofructokinase: hit validation (AID 492961)
# Outline: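 Luminescence from ADP-Glo reports ADP generated as T. brucei PFK (1.25 nM) phosphorylates 0.5 mM fructose-6-phosphate using 0.1 mM ATP. Reactions ran 45 min at room temperature, pH 8.0.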
# [18] = qHTS profiling for inhibitors of Plasmodium falciparum proliferation (AID 504749); note: nearly all actives have a fitted effect of over 60% in size; settings: P. falciparum in erythrocytes, SYBR Green DNA, 72 h, at 28.7 µM (top of the series)
# Outline: (§1)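 Each compound contacts P. falciparum-infected red blood cells for 72 h at 37 C; lysis buffer (Tris, EDTA, saponin, Triton X, SYBR Green I) is added and fluorescence measured next morning; values normalized to controls.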
# CP203 = assay: as above; settings: P. falciparum in erythrocytes, SYBR Green DNA, 72 h; series mostly up to 28.7 µM
# Outline: as §1
# W2 = assay: as above; settings: P. falciparum in erythrocytes, SYBR Green DNA, 72 h; series mostly up to 28.7 µM
# Outline: as §1
# Chain of Muscarinic acetylcholine receptor M1 (Rattus norvegicus) (P08482 whole entry, looked up): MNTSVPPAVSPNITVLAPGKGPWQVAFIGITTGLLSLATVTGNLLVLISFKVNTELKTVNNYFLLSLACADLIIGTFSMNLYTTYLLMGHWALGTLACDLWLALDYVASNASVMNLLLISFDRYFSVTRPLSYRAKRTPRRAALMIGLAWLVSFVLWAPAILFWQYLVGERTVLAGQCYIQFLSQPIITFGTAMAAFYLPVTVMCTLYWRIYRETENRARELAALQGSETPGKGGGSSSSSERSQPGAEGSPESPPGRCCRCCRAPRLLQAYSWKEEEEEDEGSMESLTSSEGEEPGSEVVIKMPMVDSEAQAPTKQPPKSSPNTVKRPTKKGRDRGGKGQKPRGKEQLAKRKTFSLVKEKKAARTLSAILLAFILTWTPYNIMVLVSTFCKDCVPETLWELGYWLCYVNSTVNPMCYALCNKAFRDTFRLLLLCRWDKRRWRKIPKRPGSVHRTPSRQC
# Chain of Pyruvate kinase (Leishmania mexicana) (Q27686 2-499 E452W): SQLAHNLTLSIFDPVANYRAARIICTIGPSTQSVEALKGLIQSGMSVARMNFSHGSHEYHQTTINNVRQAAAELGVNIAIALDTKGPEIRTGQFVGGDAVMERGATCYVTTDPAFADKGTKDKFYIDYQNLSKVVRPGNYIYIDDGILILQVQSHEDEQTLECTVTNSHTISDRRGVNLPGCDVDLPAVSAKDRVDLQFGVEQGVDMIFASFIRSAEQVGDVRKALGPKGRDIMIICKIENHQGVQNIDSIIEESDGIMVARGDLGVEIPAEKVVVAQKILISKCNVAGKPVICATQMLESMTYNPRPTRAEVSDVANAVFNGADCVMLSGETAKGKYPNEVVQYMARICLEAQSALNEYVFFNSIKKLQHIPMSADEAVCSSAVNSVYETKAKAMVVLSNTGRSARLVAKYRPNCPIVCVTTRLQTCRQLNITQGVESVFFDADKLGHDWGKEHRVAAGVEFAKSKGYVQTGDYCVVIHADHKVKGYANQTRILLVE
# Chain of Dual specificity protein kinase CLK4 (Homo sapiens) (Q9HAZ1 whole entry, looked up): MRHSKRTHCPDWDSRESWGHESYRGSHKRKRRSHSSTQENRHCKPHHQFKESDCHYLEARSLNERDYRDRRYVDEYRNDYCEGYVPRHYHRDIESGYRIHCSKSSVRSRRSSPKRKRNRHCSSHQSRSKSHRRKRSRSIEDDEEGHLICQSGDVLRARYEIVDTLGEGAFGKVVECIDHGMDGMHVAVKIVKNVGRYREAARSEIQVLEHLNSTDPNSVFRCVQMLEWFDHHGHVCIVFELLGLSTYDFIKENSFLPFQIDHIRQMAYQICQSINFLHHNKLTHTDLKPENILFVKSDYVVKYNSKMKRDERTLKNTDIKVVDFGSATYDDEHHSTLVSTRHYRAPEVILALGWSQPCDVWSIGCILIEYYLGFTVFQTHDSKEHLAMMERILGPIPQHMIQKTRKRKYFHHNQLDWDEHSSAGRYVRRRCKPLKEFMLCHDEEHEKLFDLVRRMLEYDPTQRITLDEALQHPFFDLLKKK
# Chain of Guanine nucleotide-binding protein G(i) subunit alpha-1 (Homo sapiens) (P63096 whole entry, looked up): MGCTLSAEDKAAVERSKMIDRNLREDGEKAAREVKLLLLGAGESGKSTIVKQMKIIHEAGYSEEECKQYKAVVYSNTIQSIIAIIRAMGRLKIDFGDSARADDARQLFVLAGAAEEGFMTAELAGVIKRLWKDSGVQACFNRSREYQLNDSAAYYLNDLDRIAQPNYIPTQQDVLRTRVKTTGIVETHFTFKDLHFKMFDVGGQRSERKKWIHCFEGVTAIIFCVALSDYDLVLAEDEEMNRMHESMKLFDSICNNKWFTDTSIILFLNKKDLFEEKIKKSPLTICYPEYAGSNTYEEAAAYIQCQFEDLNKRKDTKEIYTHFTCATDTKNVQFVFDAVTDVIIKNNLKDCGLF
# Chain of Pyruvate kinase PKM (Homo sapiens) (P14618 whole entry, looked up): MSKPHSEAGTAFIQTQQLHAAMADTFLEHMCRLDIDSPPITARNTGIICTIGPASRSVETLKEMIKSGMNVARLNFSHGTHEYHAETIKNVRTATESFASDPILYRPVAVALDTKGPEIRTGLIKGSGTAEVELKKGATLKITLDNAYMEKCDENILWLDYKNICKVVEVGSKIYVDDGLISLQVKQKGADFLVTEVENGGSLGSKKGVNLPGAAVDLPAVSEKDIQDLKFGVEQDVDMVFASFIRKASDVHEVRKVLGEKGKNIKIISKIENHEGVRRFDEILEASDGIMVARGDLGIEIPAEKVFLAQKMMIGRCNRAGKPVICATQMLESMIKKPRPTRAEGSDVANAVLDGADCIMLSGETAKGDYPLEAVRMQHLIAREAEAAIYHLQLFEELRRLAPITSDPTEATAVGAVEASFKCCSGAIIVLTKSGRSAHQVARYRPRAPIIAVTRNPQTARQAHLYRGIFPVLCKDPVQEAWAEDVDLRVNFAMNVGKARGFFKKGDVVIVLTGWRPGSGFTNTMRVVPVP
# Chain of Alpha-galactosidase A (Homo sapiens) (P06280 whole entry, looked up): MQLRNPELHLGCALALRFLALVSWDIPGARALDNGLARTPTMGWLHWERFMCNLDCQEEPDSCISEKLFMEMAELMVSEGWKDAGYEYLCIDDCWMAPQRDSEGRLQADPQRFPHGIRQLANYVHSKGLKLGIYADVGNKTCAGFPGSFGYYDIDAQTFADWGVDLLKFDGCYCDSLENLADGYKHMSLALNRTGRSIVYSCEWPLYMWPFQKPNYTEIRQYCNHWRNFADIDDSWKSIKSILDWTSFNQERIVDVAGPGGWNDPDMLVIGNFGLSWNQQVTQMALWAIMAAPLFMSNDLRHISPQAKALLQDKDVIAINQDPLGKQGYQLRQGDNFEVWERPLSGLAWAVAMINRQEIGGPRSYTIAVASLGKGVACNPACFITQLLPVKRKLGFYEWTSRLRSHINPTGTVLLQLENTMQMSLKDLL
# Chain of Transient receptor potential cation channel subfamily V member 1 (Homo sapiens) (Q8NER1 whole entry, looked up): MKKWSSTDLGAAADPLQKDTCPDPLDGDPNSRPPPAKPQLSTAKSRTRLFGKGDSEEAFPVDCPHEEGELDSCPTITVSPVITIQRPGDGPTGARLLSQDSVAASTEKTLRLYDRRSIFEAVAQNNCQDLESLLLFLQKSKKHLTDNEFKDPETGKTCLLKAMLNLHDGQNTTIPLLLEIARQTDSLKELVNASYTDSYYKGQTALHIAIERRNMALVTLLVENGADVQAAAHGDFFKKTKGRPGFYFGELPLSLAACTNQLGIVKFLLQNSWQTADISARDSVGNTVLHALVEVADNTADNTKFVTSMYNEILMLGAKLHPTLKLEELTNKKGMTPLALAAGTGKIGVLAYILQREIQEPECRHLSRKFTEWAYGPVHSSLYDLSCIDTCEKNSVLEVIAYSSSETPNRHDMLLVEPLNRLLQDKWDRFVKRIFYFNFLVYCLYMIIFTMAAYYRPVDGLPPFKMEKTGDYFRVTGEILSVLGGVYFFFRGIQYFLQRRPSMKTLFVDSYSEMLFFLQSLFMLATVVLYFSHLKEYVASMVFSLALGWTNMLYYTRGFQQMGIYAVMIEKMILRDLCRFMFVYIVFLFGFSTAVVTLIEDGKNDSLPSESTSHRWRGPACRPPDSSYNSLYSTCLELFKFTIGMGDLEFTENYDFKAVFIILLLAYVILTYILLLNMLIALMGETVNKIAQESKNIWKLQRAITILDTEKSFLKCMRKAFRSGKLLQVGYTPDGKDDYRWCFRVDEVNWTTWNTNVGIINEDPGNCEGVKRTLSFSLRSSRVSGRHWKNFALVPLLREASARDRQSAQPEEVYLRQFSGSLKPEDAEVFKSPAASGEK
# Chain of Voltage-gated inwardly rectifying potassium channel KCNH2 (Homo sapiens) (Q12809 whole entry, looked up): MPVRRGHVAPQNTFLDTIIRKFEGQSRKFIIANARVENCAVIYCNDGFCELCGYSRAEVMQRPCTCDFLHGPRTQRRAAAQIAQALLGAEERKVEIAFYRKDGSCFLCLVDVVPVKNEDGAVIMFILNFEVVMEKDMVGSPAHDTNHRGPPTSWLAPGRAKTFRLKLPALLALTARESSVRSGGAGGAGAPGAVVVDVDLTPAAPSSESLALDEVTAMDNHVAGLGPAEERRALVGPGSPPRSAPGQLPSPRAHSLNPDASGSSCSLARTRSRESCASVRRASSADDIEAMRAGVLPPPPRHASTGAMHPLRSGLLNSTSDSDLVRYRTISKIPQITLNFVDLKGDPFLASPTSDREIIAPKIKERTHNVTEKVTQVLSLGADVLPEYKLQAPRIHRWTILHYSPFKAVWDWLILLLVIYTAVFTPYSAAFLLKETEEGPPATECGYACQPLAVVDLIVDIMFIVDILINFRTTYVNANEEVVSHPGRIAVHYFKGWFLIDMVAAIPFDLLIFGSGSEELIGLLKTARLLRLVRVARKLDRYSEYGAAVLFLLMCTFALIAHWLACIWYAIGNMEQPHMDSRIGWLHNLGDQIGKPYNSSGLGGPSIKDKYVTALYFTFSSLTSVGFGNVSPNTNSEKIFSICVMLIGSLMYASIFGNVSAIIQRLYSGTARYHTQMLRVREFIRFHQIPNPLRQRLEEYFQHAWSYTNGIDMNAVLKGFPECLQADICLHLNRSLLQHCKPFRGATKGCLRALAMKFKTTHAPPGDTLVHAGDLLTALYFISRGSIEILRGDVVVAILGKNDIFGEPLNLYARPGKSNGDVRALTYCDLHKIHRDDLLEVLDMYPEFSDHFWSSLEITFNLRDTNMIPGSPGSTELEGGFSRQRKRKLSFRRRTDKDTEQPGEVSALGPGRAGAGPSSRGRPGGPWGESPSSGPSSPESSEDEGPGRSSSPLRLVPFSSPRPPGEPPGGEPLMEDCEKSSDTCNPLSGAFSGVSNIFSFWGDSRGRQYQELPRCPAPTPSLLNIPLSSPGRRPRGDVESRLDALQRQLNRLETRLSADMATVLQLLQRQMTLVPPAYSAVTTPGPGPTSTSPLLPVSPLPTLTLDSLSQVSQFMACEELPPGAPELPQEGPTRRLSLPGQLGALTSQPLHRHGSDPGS
structure (smiles),measurement,setting,value
COc1ccc(CNc2ncnc3ccc(-c4cccnc4)cc23)c(OC)c1,Potency,[1],14.1 µM (active)
COc1c2c(nc3ccccc13)OC(C(C)(O)CO)C2 (centres undefined),outcome,[2],inactive
same,outcome,[3],inactive
same,outcome,[4],inactive
same,Potency,[5],inactive
CCNc1ncc2nc(C)c(=O)n(CCC#N)c2n1,Potency,[6],inactive
CN(Cc1ccco1)c1ncncc1-c1ccoc1,Potency,[1],inactive
same,Potency,[6],inactive
NCCNC(=O)c1ccc(Cl)cc1,outcome,[7],inactive
same,outcome,[8],inactive
same,Potency,[9],inactive
same,Potency,[10],inactive
same,outcome,[11],inactive
same,outcome,[12],inactive
same,outcome,[13],inactive
same,outcome,[3],inactive
same,outcome,[4],inactive
same,outcome,[14],inactive
same,Potency,[5],inactive
COCCn1c(=O)cnc2cnc(Nc3cccc(OC)c3)nc21,Potency,[1],1.78 µM (active)
same,Potency,[6],1.26 µM (active)
NCC1OC(O[C@@H]2[C@H](O)[C@@H](OC3C(O)C(N)CC(N)C3OC3OC(CO)C(O)C(O)C3N)O[C@@H]2CO)C(N)C(O)C1O (some centres undefined),outcome,[2],inactive
same,outcome,[3],inactive
same,outcome,[4],inactive
same,Potency,[5],inactive
O=c1c(-c2ccc(Cl)cc2)nc2cnc(N3CCNCC3)nc2n1Cc1cccs1,Potency,[1],inactive
same,Potency,[6],inactive
O=C(Cc1ccc(Cl)c(Cl)c1)OCCN1CCCC1,outcome,[7],inactive
same,outcome,[8],inactive
same,Potency,[15],14.1 µM (active)
same,Potency,[10],inactive
same,outcome,[11],inactive
same,outcome,[12],inactive
same,outcome,[13],inactive
same,outcome,[2],inactive
same,outcome,[3],inactive
same,outcome,[4],inactive
same,Potency,[5],inactive
CCCNC[C@H](O)COc1ccccc1C(=O)CCc1ccccc1,outcome,[7],inactive
same,Potency,[9],inactive
same,Potency,[10],inactive
same,outcome,[11],inactive
same,outcome,[12],inactive
same,outcome,[13],inactive
same,Potency,[16],inactive
CN(C)Cc1ccccc1-c1cncnc1Nc1ccncc1,Potency,[6],inactive
NC(=O)C1=CN(C2OC(COP(=O)(O)OP(=O)(O)OC[C@H]3O[C@@H](n4cnc5c(N)ncnc54)[C@H](OP(=O)(O)O)[C@H]3O)C(O)C2O)C=CC1 (some centres undefined),Potency,[16],inactive
same,outcome,[3],inactive
same,outcome,[4],inactive
same,Potency,[5],inactive
CN=C(N)NCCCC(N)C(=O)O (centres undefined),outcome,[2],inactive
same,outcome,[3],inactive
same,outcome,[17],inactive
same,outcome,[4],inactive
same,"activity, negative = inhibition",[18]; parasite line A,12.3%
same,"activity, negative = inhibition",[18]; parasite line B,12.2%
same,Potency,CP203,inactive
same,Potency,W2,inactive
COc1ccc(Oc2ncc3nc(CCc4ccccc4)c(=O)n(C[C@H]4CCCO4)c3n2)cc1,Potency,[1],inactive

# Reference: PubChem BioAssay (NCATS)
